# Results from PubChem BioAssay (EPA / NIEHS).
# The source made the active and inactive calls. The calls were made as follows: active = hit-call score of the fitted dose curve at least 0.9, where 1 is the maximum; inactive = score below 0.9.
# Read-out: Alkaline Phosphatase, Placental (ALPP) gene, ALPP (gene 250)
# Assay: LTEA_HepaRG_ALPP: Life Technologies and Expression Analysis (LTEA) Assay for Alkaline Phosphatase, Placental (ALPP) gene using HepaRG (AID 2283468);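 as to AC50: differentiated human HepaRG liver cells in serum-free induction medium; ALPP transcript by TaqMan qRT-PCR normalized to ACTB GAPDH and POLR2A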
# Details: mRNA level, 48 h; actives raise or lower the signal
# In short: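 Expression of ALPP was quantified by qRT-PCR against three housekeeping genes in human HepaRG cultures treated for 48 h with an eight-point concentration series up to 100 uM. Activity in either direction was fitted relative to 0.5% DMSO.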
SMILES,AC50,outcome
CCCCC(O)(Cn1cncn1)c1ccc(Cl)cc1Cl (configuration not stated),73.3 µM (active),–
CC(C)N1C(=O)c2ccccc2NS1(=O)=O,–,inactive
O=C(Nc1ccccc1-c1ccc(Cl)cc1)c1cccnc1Cl,–,inactive
N#CN=C1SCCN1Cc1ccc(Cl)nc1,–,inactive
CCNC(=O)NC(=O)C(C#N)=NOC,–,inactive
Cc1c(COC(=O)[C@@H]2[C@H](/C=C(\Cl)C(F)(F)F)C2(C)C)cccc1-c1ccccc1,–,inactive
C=C(C)CN(CC)c1c([N+](=O)[O-])cc(C(F)(F)F)cc1[N+](=O)[O-],–,inactive
CC(C)C1(C)N=C(c2ncccc2C(=O)O)NC1=O (configuration not stated),–,inactive
CCCC(=NOCC)C1=C(O)CC(CC(C)SCC)CC1=O (configuration not stated),–,inactive
O=C1C2CC=CCC2C(=O)N1SC(Cl)(Cl)Cl (configuration not stated),10.8 µM (active),–
COCc1cnc(C2=NC(C)(C(C)C)C(=O)N2)c(C(=O)O)c1 (configuration not stated),–,inactive
Cc1nc(N(C)C)nc(OC(=O)N(C)C)c1C,–,inactive
CC(C)N1C(=O)N(c2ccccc2)CSC1=NC(C)(C)C,78.3 µM (active),–
Clc1cccc(C(Cl)(Cl)Cl)n1,–,inactive
CC1(C)CON(Cc2ccccc2Cl)C1=O,–,inactive
CN/C(=N\[N+](=O)[O-])NCc1cnc(Cl)s1,–,inactive
Cc1ccc(N=CN(C)C=Nc2ccc(C)cc2C)c(C)c1,–,inactive
CCN(CC)c1nc(C)cc(OP(=S)(OC)OC)n1,–,inactive

SMILES,AC50,outcome
COCC(C)N(C(=O)CCl)c1c(C)csc1C (configuration not stated),–,inactive
CCOc1nc(C(Cl)(Cl)Cl)ns1,2.14 µM (active),–
CCC(C)n1c(=O)[nH]c(C)c(Br)c1=O (configuration not stated),–,inactive
Nc1cnn(-c2ccccc2)c(=O)c1Cl,–,inactive
N#Cc1c(Cl)cccc1Cl,–,inactive
CCN(CC)C(=O)C(C)Oc1cccc2ccccc12 (configuration not stated),84.3 µM (active),–
CC1(C)C(C(=O)OC(C#N)c2cccc(Oc3ccccc3)c2)C1(C)C (configuration not stated),–,inactive
CC(C)Nc1nc(Cl)nc(NC(C)C)n1,–,inactive
N#Cc1c[nH]cc1-c1cccc2c1OC(F)(F)O2,10 µM (active),–
Cn1c(-c2ccccc2)cc(-c2ccccc2)[n+]1C,50 µM (active),–
CCCN(CC)CC1COC2(CCC(C(C)(C)C)CC2)O1 (configuration not stated),–,inactive
CCNP(=S)(OC)O/C(C)=C/C(=O)OC(C)C (configuration not stated),–,inactive
CS(=O)(=O)c1ccc(C(=O)C2C(=O)CCCC2=O)c([N+](=O)[O-])c1,–,inactive
COP(=S)(OC)Oc1ccc([N+](=O)[O-])c(C)c1,–,inactive
COC(=O)NC(=S)Nc1ccccc1NC(=S)NC(=O)OC,–,inactive
COc1cc(Cl)c(OC)cc1Cl,–,inactive
CC(C)(C)C(=O)C(Oc1ccc(Cl)cc1)n1cncn1 (configuration not stated),–,inactive
CCCCOCN(C(=O)CCl)c1c(CC)cccc1CC,–,inactive

# Read-out: Bcl-2 (BAD) gene, BAD (gene 572)
# Assay: LTEA_HepaRG_BAD: Life Technologies and Expression Analysis (LTEA) Assay for Bcl-2 (BAD) gene using HepaRG (AID 2283469)
# Details: mRNA level, 48 h; actives raise or lower the signal
# In short: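 Activity values reflect up- or down-regulation of BAD mRNA in human HepaRG hepatic cells treated 48 h in serum-free medium, with eight-point half-log dosing capped at 100 uM and 0.5% DMSO vehicle.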
SMILES,outcome,AC50
CCCCC(O)(Cn1cncn1)c1ccc(Cl)cc1Cl (configuration not stated),inactive,–
CC(C)N1C(=O)c2ccccc2NS1(=O)=O,inactive,–
O=C(Nc1ccccc1-c1ccc(Cl)cc1)c1cccnc1Cl,inactive,–
N#CN=C1SCCN1Cc1ccc(Cl)nc1,inactive,–
CCNC(=O)NC(=O)C(C#N)=NOC,inactive,–
Cc1c(COC(=O)[C@@H]2[C@H](/C=C(\Cl)C(F)(F)F)C2(C)C)cccc1-c1ccccc1,inactive,–
C=C(C)CN(CC)c1c([N+](=O)[O-])cc(C(F)(F)F)cc1[N+](=O)[O-],inactive,–
CC(C)C1(C)N=C(c2ncccc2C(=O)O)NC1=O (configuration not stated),inactive,–
CCCC(=NOCC)C1=C(O)CC(CC(C)SCC)CC1=O (configuration not stated),inactive,–
O=C1C2CC=CCC2C(=O)N1SC(Cl)(Cl)Cl (configuration not stated),inactive,–
COCc1cnc(C2=NC(C)(C(C)C)C(=O)N2)c(C(=O)O)c1 (configuration not stated),inactive,–
Cc1nc(N(C)C)nc(OC(=O)N(C)C)c1C,inactive,–
CC(C)N1C(=O)N(c2ccccc2)CSC1=NC(C)(C)C,inactive,–
Clc1cccc(C(Cl)(Cl)Cl)n1,inactive,–
CC1(C)CON(Cc2ccccc2Cl)C1=O,inactive,–
CN/C(=N\[N+](=O)[O-])NCc1cnc(Cl)s1,inactive,–
Cc1ccc(N=CN(C)C=Nc2ccc(C)cc2C)c(C)c1,inactive,–
CCN(CC)c1nc(C)cc(OP(=S)(OC)OC)n1,inactive,–

SMILES,outcome,AC50
COCC(C)N(C(=O)CCl)c1c(C)csc1C (configuration not stated),inactive,–
CCOc1nc(C(Cl)(Cl)Cl)ns1,–,1.3 µM (active)
CCC(C)n1c(=O)[nH]c(C)c(Br)c1=O (configuration not stated),inactive,–
Nc1cnn(-c2ccccc2)c(=O)c1Cl,inactive,–
N#Cc1c(Cl)cccc1Cl,inactive,–
CCN(CC)C(=O)C(C)Oc1cccc2ccccc12 (configuration not stated),inactive,–
CC1(C)C(C(=O)OC(C#N)c2cccc(Oc3ccccc3)c2)C1(C)C (configuration not stated),inactive,–
CC(C)Nc1nc(Cl)nc(NC(C)C)n1,inactive,–
N#Cc1c[nH]cc1-c1cccc2c1OC(F)(F)O2,inactive,–
Cn1c(-c2ccccc2)cc(-c2ccccc2)[n+]1C,inactive,–
CCCN(CC)CC1COC2(CCC(C(C)(C)C)CC2)O1 (configuration not stated),inactive,–
CCNP(=S)(OC)O/C(C)=C/C(=O)OC(C)C (configuration not stated),inactive,–
CS(=O)(=O)c1ccc(C(=O)C2C(=O)CCCC2=O)c([N+](=O)[O-])c1,inactive,–
COP(=S)(OC)Oc1ccc([N+](=O)[O-])c(C)c1,inactive,–
COC(=O)NC(=S)Nc1ccccc1NC(=S)NC(=O)OC,inactive,–
COc1cc(Cl)c(OC)cc1Cl,inactive,–
CC(C)(C)C(=O)C(Oc1ccc(Cl)cc1)n1cncn1 (configuration not stated),inactive,–
CCCCOCN(C(=O)CCl)c1c(CC)cccc1CC,inactive,–
